Results as given in PMC4336329 (PLoS ONE, 2015).
About 14,000 (4.5%) of roughly 310,000 compounds showed an effect of 50% or more. The effect is printed as a negative number. The entries come from a sample that favours strong results as a whole.

Target: human ether-à-go-go-related gene (hERG) potassium channel (human, UniProt Q12809)
Assay: primary screen, population patch clamp on CHO cells stably expressing hERG; higher = less effect of the substance
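Further: peak tail current of the secondary pulse compared with the same well before compound.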

Chain of human ether-à-go-go-related gene (hERG) potassium channel (Q12809 whole entry, looked up): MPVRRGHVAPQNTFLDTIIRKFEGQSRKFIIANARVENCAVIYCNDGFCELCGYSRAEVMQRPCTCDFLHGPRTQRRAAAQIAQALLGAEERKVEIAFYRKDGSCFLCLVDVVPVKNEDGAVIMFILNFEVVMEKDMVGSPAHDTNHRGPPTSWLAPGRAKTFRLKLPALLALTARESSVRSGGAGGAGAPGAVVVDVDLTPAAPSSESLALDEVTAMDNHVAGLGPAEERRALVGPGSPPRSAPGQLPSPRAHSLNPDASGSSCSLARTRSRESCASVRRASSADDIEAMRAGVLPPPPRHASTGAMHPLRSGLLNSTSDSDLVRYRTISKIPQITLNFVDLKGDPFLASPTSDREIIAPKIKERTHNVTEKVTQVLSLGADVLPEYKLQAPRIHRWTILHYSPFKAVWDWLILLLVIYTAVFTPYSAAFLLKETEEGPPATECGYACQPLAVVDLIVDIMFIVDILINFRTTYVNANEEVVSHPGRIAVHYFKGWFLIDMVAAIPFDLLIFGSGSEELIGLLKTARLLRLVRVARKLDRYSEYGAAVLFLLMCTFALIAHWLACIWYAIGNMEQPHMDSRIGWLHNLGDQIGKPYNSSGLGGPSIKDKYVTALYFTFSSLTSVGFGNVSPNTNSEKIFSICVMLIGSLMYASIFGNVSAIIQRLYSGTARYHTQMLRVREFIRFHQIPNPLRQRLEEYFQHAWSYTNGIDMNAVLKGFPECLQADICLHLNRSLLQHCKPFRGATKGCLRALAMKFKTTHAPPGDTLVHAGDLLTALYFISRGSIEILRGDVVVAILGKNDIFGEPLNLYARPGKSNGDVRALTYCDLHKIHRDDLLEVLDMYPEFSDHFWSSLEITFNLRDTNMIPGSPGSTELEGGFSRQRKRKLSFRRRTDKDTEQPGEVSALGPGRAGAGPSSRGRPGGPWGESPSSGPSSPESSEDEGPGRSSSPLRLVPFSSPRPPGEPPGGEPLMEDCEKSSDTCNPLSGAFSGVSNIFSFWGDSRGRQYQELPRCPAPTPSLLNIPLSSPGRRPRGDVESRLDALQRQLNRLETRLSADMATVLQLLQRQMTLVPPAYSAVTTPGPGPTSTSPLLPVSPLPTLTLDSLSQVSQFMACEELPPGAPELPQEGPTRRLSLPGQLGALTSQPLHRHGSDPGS

| SMILES | hERG current change (%, negative = inhibition) at 10uM [%] |
| --- | --- |
| N#Cc1cnc(Nc2ccc(F)cc2)nc1N | -2.18 |
| Cc1ccc(NC(=O)c2nc[nH]c2C(=O)N2CCN(c3ccccc3)CC2)cc1 | 8.53 |
| Cc1ccc(S(=O)(=O)N(CCCO)CC(O)CON=C2c3ccccc3-c3ccccc32)cc1 (stereo not drawn) | 14.4 |
| O=C(NCCCc1ccccc1)C1CCC(=O)N(Cc2ccc(Cl)cc2)C1 (stereo not drawn) | -61.3 |
| CC(C)Cc1ccc(C(C)C(N)=NCCc2ccccc2)cc1.Cl (stereo not drawn) | -67.5 |
| CCOc1cc(CNCc2ccccn2)cc(Cl)c1OC.Cl | 29.6 |
| CCCCn1c(O)c(C(C)=NC(Cc2c[nH]c3ccccc23)C(=O)OC)c(=O)[nH]c1=O (stereo not drawn) | -52.1 |
| CCn1c(SCC(=O)Nc2nc(-c3ccccc3)cs2)nnc1-c1ccccc1O | -20.8 |
| CC(C)N1CCc2c(sc(NC(=O)CCS(=O)(=O)c3ccccc3)c2C(N)=O)C1.Cl | -26 |
| CN(C)c1c(F)cc(-c2nn[nH]n2)cc1F | 12.9 |
| Cc1cc(C(F)F)n2nc(C(=O)Nc3ccc(S(=O)(=O)NC45CC6CC(CC(C6)C4)C5)cc3)nc2n1 | -8.28 |
| CCN1CCN(C(c2ccc(OC)cc2)C(O)C(=O)c2c[nH]c3ccccc23)CC1 (stereo not drawn) | -69 |
| COc1ccc(C(=O)N2CCN(c3ccccc3Cl)CC2)cc1S(=O)(=O)NC1CC1 | -32.7 |
| O=C(CN1C(=O)COc2ccccc21)NCCCN1CCN(c2ccccc2F)CC1 | -10.7 |
| CCC(C)(C)NC(=O)Cc1ccccc1OC | 23 |
| Cc1cc(C)c[n+](CC(=O)c2ccccc2)c1.[Br-] | 22.8 |
| COc1ccc(NS(=O)(=O)c2cccc3nsnc23)cc1Cl | 11.2 |
| c1c(CC2CCCC2)nnn1C[C@H]1CC[C@@H]([C@@H]2CC[C@H](Cn3cc(CC4CCCC4)nn3)O2)O1 | -57.6 |
| Cl.NC(=O)c1ccc(OCCC(O)N2CC=C(c3ccc(F)cc3)CC2)cc1 (stereo not drawn) | -71.2 |
| O=C(Cc1cccc2ccccc12)NNC(=O)c1cccs1 | 15.7 |
| O.O=C([O-])c1ccn2c(C(=O)c3ccccc3)c(-c3ccccc3)cc2c1 | 12.8 |
| CC1CCCCN1c1ncnc2ccccc12.Cl (stereo not drawn) | -7.46 |

| SMILES | hERG current change (%, negative = inhibition) at 10uM [%] |
| --- | --- |
| Cc1ccc(-c2noc(CN3C(C)CCCC3C)n2)cc1 (stereo not drawn) | 2.64 |
| O=[N+]([O-])c1ccccc1S(=O)(=O)N1CCN(C2CCN(Cc3ccccc3)CC2)CC1 | -51.9 |
| O=C1NC(=O)/C(=C\c2ccc(OCc3cnc(Cl)s3)cc2)S1 | 19.9 |
| CCOc1ccc(N2CC(C(=O)NNC(=O)c3ccc(F)cc3)CC2=O)cc1 (stereo not drawn) | -25.4 |
| CC1CCC(NC(=O)COC(=O)c2ccco2)CC1 (stereo not drawn) | 7.07 |
| Cc1cccc(NC(=O)c2cccc(NC(=O)Cc3cccs3)c2)c1 | 4.72 |
| CCOc1ccccc1CN1CCCC(C(=O)c2cc(F)ccc2F)C1 (stereo not drawn) | -50.8 |
| CCOc1ccc(OCc2cccc(C(=O)N3CCCCCC3)c2)cc1 | -69.3 |
| CCCCn1cnc2c(c1=O)c1nc3ccccc3nc1n2Cc1ccc2c(c1)OCO2 | 24.1 |
| N=c1oc2ccccc2cc1C(=O)Nc1ccc(F)cc1 | 16.5 |
| CC(C)Cn1c(N)c(C(=O)COC(=O)c2ccccc2Cl)c(=O)n(C)c1=O | -41.7 |
| CS(=O)(=O)Nc1cccc(C(=O)CC2(O)C(=O)Nc3ccccc32)c1 (stereo not drawn) | 8.15 |
| CC(C(=O)Nc1ccc(OCc2ccccc2)cc1)N1CCCC1 (stereo not drawn) | -21.6 |
| CC(C)c1ccccc1OCC(=O)N1CCCCCCC1 | 13 |
| Cc1ccccc1C1c2[nH]c3ccccc3c2CCN1CCCn1cccn1 (stereo not drawn) | -20.3 |
| CCN1CCN(Cc2ccc(NC(=O)c3ccc(C)c(NC(=O)N4CCNC4=O)c3)cc2C(F)(F)F)CC1 | 1.09 |
| Cc1ccc(S(=O)(=O)N2[C@@H](c3cccc(Cl)c3)C(C(=O)O)=CC[C@H]2c2cccs2)cc1 | 13.7 |
| c1ccc(CCC2Cc3ccccc3N2)cc1 (stereo not drawn) | -0.839 |
| CC12CCC(=O)N1C(C(=O)N1CCN(c3cccc(Cl)c3)CC1)CS2 (stereo not drawn) | -19.4 |
| CCCCOc1ccc([N+](=O)[O-])cc1C(=O)O | 24.9 |
| Cc1ccc(S(=O)(=O)N(CC(=O)N2CCC(C)CC2)c2ccccc2)cc1 | -26.4 |
| CC(C)(C)OC(=O)NNc1c2ccccc2nc2ccccc12 | -27.7 |

| SMILES | hERG current change (%, negative = inhibition) at 10uM [%] |
| --- | --- |
| COc1ccc(C(=O)Nc2nnc(C)s2)cc1S(=O)(=O)N1CCOCC1 | -14 |
| Cl.Clc1ccc2nc3c(c(-c4ccccc4)c2c1)CNCC3 | -37.3 |
| COCCNC(=O)C(c1ccc(F)cc1)N(C(=O)CCC(=O)Nc1nccs1)c1ccc(C)cc1 (stereo not drawn) | -14.1 |
| NC(=O)c1cccnc1Nc1cccc(F)c1 | -4.36 |
| O=C(NC1CCN(Cc2ccccc2)C1)c1cc(COc2ccc(F)cc2F)on1 (stereo not drawn) | -64.2 |
| Cc1ccc(-n2ncc(C(=O)NCC3CCN(C4CCCC4)C3)c2C2CCN(C(=O)OC(C)(C)C)CC2)cc1 (stereo not drawn) | -20.4 |
| O=C(c1cccnc1)N1C2C=CC(C2)C1(C(F)(F)F)C(F)(F)F (stereo not drawn) | 14.6 |
| COC(=O)[C@@H]1[C@H]2C[C@H]3c4[nH]c5ccccc5c4CCN3C[C@@H]2CC[C@@H]1O | -57.5 |
| NC(=O)c1cc[n+](CC2=C(C(=O)[O-])N3C(=O)[C@@H](NC(=O)C(c4ccccc4)S(=O)(=O)[O-])[C@H]3SC2)cc1.[Na+] (stereo partly drawn) | 20.3 |
| CCOC(=O)c1nn(C23CC4CC(CC(C4)C2)C3)c2c1C(=O)N(c1ccc(C)cc1)C2=O | 20.3 |
| O=C1CC2(CCCCCC2)Oc2ccccc21 | -6.74 |
| COC(=O)c1c(NC(=O)CSc2nnc(-c3cccnc3)n2Cc2ccco2)sc(C)c1C | -59.3 |
| O=C(NCc1ccccc1)C1CCCN1S(=O)(=O)c1ccc(Cl)cc1 (stereo not drawn) | -7.85 |
| CCN1CCN(c2ccc(S(=O)(=O)N3CCOCC3)cc2NC(=O)C(C)Oc2ccc(F)cc2)CC1 (stereo not drawn) | -57.4 |
| CSc1ncccc1C(=O)N1CCCC(CCC(=O)NCc2ccccc2F)C1 (stereo not drawn) | 6.52 |
| CCOC(=O)N1CCN(C(=O)/C(=C/c2ccc(Cl)cc2)NC(=O)c2ccccc2)CC1 | -74.7 |
| Clc1cccc(N2CCN(Cc3nc(-c4ccccc4)no3)CC2)c1 | -12 |
| CCCn1cnc2cc(NCc3ccccc3O)ccc21 | -0.21 |
| CC(O)c1nc2ccccc2n1CC(=O)Nc1ccc2c(c1)OCCO2 (stereo not drawn) | -4.28 |
| C=CC(=O)N=c1sc2ccccc2n1-c1ccccc1 | -6.08 |
| CC(=O)Oc1ccc(C(=O)Nc2cccc3c2CCCC3)cc1 | 10.4 |
| CN1CCc2c(sc(NC(=O)c3ccc(S(=O)(=O)N4CCCCCC4)cc3)c2C(N)=O)C1 | 5.51 |

| SMILES | hERG current change (%, negative = inhibition) at 10uM [%] |
| --- | --- |
| Cc1ccc(C2OC(=O)C=C2c2ccccc2)cc1 (stereo not drawn) | 3.71 |
| Cc1ccc(-c2nnc(N3CCC(C)CC3)c3ccccc23)cc1 | 3.1 |
| Cc1ccc(CNC(=O)CSc2nc3ccsc3c(=O)n2NC(=O)c2ccccc2)cc1 | -9.41 |
| CC1=C(C(=O)N2CCCC(N3CCN(c4cccc(C(F)(F)F)c4)CC3)C2)OCCO1 (stereo not drawn) | -17.9 |
| Cc1ccc(SCc2nc3ccccc3n2CC(=O)Nc2ccc(Cl)cc2)cc1 | -8.31 |
| CCOC(=O)Cn1ncc2c(=O)oc3ccccc3c21 | -0.743 |
| COc1ccc(N2CCN(C(=O)c3oc4ccccc4c3NC(=O)CCc3cc(OC)no3)CC2)cc1 | -10.4 |
| COc1ccc(C(CCNCc2ccc(N(C)C)cc2)c2ccccc2OC)cc1 (stereo not drawn) | -71.1 |
| Cc1nn(C)cc1C(=O)NNC(=S)Nc1ccc(Cl)cc1 | 12.6 |
| COc1cccc(CNCc2ccc3c(c2)OCO3)c1.O=C(O)C(=O)O | 13.7 |
| N#Cc1ccc(-c2ccc(OCC(O)CN3CCOCC3)cc2)cc1 (stereo not drawn) | -18.4 |
| CCc1ccc(C2=NNC(=Nc3c(C)n(C)n(-c4ccccc4)c3=O)SC2)cc1 | 34.4 |
| Cc1ccc(C(=O)OCC(=O)c2ccc(CC(=O)N3CCOCC3)s2)cc1C | -31.2 |
| CC(NCC(O)COc1ccccc1)C1COc2ccccc2O1 (stereo not drawn) | -46.7 |
| Cc1sc2ncnc(Sc3nnnn3-c3ccc(Cl)cc3)c2c1C | 11.2 |
| CCCCCCCNC(=O)C1(CC2CC(c3ccc(Cl)cc3)=NO2)CCN(C(=O)c2ccccc2)CC1 (stereo not drawn) | -15.8 |
| COc1cc(Cl)c(C)cc1NC(C)C(=O)Nc1cc(C(F)(F)F)ccc1N1CCOCC1 (stereo not drawn) | -2.59 |
| Cc1cc(C)n(-c2nc(SCC(=O)O)c3c4c(sc3n2)COC(C)(C)C4)n1 | 2.48 |
| CCN(CC(=O)NCc1cccs1)S(=O)(=O)c1ccc(NC(C)=O)cc1 | -7.22 |
| COC(=O)c1ccc2c(=O)n(CCN3CCOCC3)c(SCC(=O)Nc3ccccc3Cl)nc2c1 | -33.4 |
| CC[n+]1c(/C=C/C=C/c2ccc(N(C)C)cc2)sc2ccccc21.[O-][Cl+3]([O-])([O-])[O-] | -73.4 |
